Each structure is given as a SMILES string.

Assay [1] concerns the target T1, Serine/threonine-protein kinase Nek9 (Homo sapiens) (UniProt Q8TD19).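 Also: each value is a mean percent inhibition of NEK9.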
T1 sequence (whole entry): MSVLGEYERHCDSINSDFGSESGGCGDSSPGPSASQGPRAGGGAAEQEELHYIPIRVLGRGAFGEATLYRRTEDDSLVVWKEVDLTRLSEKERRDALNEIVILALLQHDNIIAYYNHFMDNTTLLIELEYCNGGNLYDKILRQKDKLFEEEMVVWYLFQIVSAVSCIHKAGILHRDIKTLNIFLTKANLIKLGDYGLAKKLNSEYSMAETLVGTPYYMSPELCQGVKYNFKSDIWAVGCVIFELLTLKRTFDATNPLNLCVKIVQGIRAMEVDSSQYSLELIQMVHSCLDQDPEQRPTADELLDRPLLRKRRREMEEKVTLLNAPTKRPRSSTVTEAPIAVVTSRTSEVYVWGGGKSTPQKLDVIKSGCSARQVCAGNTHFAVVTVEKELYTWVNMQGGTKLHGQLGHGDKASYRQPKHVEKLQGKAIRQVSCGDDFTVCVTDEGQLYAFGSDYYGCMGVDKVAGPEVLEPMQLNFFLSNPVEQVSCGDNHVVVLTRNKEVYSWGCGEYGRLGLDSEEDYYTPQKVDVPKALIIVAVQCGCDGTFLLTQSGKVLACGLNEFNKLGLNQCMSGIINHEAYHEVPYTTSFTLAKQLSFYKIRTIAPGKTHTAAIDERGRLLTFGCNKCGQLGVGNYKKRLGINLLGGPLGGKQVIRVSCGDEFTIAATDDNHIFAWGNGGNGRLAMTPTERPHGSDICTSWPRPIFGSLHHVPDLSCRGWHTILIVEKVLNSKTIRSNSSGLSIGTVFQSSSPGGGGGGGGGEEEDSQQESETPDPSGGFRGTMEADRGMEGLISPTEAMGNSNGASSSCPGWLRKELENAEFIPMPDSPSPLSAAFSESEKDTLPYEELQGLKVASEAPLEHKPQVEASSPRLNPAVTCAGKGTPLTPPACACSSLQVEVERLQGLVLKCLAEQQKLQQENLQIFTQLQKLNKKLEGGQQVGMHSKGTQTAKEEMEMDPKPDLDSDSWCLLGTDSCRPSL
The following applies: at 1 µM.

Assay [2] addresses Serine/threonine-protein kinase PLK1 (Homo sapiens) (UniProt P53350). The following applies: at 0.1 µM.
The target is the same in assay [3]. The following applies: at 1 µM.
Assay [4] deals with T2, Dual specificity protein kinase TTK (Homo sapiens) (UniProt P33981).
T2 sequence (whole entry): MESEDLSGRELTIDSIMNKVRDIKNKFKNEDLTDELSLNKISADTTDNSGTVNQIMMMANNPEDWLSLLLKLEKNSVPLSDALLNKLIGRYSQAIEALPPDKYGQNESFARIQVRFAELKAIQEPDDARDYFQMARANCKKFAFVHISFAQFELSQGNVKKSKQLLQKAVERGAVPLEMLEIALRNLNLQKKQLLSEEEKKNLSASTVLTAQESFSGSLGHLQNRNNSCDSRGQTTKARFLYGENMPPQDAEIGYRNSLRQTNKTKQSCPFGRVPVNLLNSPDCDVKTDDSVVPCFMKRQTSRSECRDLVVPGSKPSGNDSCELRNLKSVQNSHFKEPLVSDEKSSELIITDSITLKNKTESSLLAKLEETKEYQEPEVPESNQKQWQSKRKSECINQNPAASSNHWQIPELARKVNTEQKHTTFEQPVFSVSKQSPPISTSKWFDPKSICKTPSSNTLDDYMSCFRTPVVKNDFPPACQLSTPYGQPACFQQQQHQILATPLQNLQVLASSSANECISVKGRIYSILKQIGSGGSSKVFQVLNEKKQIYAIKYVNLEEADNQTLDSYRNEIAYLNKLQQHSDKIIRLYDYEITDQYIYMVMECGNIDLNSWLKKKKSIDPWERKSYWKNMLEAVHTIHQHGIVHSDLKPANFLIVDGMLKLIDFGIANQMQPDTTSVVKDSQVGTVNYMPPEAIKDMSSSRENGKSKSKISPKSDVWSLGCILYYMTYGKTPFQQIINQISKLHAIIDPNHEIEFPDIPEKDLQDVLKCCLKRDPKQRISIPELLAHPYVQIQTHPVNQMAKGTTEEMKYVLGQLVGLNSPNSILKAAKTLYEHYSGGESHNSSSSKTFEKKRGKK
The following applies: at 0.1 µM.

In assay [5] the test system is T3, Receptor-type tyrosine-protein kinase FLT3 (Homo sapiens), P36888 [D835Y].
T3 sequence (whole entry): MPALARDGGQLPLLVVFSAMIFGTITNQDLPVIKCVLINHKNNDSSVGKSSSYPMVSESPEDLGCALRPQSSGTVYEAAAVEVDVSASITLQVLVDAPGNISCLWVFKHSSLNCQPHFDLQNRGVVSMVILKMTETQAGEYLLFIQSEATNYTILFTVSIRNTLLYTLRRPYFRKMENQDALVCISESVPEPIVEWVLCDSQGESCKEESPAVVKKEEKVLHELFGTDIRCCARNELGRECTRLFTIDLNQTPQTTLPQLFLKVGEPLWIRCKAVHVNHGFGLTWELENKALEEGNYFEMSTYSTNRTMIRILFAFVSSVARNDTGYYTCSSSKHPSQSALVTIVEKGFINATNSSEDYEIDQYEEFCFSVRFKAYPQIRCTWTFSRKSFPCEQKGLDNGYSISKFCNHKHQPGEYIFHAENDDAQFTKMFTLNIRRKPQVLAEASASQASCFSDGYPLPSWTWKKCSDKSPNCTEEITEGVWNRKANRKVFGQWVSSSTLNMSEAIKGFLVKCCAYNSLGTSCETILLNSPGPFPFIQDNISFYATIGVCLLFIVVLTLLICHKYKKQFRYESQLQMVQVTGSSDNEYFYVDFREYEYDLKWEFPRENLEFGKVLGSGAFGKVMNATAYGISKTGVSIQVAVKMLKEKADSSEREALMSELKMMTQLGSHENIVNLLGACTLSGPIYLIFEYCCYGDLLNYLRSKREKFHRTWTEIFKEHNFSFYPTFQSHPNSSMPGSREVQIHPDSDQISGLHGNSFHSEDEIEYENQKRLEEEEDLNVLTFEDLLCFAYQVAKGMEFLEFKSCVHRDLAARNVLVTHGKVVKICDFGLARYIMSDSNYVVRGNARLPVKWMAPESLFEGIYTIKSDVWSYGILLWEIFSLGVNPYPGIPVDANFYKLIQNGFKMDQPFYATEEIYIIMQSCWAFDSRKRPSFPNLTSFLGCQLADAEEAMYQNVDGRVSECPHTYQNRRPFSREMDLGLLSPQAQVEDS
The settings on record: at 1 µM.

Assay [6] concerns the target Vascular endothelial growth factor receptor 3 (Homo sapiens) (UniProt P35916). The following applies: at 0.1 µM.
For assay [7] the target is unchanged. The following applies: at 1 µM.
In assay [8] the target is Macrophage colony-stimulating factor 1 receptor (Homo sapiens) (UniProt P07333). The settings on record: at 0.1 µM.
For assay [9] the target is unchanged. The following applies: at 1 µM.
For assay [10], the target named is Tyrosine-protein kinase Fyn (Homo sapiens) (UniProt P06241). The following applies: at 0.1 µM.
Chain of Tyrosine-protein kinase Fyn (Homo sapiens) (P06241 2-537 limits assumed): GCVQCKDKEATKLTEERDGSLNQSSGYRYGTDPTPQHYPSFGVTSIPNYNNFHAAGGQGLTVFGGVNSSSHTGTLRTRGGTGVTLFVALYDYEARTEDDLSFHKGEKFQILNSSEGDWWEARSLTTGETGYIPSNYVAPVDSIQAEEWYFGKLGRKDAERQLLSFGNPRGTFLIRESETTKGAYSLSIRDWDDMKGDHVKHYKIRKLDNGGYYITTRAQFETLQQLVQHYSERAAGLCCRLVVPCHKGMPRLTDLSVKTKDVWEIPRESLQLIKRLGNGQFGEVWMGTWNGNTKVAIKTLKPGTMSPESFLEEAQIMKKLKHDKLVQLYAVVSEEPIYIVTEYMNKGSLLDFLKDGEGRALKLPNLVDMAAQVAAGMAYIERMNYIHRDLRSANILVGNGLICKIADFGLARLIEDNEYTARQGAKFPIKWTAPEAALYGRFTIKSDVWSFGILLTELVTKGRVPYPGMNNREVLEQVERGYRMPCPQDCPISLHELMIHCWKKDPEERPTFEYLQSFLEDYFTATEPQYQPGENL

Chain of Macrophage colony-stimulating factor 1 receptor (Homo sapiens) (P07333 whole entry): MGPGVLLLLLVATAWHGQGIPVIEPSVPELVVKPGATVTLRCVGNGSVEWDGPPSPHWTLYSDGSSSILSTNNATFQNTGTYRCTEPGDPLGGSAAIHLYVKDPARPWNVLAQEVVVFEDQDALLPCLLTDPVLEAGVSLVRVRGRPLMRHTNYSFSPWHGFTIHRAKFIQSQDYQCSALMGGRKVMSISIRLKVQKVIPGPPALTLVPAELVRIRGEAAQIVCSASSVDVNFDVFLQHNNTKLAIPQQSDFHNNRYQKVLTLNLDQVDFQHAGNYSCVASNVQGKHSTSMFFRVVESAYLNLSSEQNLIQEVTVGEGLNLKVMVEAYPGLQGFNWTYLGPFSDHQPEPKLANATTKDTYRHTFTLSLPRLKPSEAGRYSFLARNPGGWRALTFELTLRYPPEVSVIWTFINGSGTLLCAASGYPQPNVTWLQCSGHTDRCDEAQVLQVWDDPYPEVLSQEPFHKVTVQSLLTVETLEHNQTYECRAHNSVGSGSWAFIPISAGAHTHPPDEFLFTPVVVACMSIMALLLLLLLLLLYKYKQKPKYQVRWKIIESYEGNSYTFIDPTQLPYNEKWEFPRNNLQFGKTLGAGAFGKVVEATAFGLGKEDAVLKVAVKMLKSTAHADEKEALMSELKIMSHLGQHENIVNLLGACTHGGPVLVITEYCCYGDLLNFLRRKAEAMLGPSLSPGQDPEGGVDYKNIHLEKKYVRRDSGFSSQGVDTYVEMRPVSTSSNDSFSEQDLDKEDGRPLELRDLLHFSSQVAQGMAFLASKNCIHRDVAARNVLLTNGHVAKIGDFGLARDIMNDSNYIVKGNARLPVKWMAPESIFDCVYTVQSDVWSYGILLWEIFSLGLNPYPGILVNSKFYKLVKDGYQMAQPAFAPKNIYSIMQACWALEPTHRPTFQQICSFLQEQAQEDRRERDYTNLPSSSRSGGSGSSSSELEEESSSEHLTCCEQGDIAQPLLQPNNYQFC
Chain of Serine/threonine-protein kinase PLK1 (Homo sapiens) (P53350 whole entry): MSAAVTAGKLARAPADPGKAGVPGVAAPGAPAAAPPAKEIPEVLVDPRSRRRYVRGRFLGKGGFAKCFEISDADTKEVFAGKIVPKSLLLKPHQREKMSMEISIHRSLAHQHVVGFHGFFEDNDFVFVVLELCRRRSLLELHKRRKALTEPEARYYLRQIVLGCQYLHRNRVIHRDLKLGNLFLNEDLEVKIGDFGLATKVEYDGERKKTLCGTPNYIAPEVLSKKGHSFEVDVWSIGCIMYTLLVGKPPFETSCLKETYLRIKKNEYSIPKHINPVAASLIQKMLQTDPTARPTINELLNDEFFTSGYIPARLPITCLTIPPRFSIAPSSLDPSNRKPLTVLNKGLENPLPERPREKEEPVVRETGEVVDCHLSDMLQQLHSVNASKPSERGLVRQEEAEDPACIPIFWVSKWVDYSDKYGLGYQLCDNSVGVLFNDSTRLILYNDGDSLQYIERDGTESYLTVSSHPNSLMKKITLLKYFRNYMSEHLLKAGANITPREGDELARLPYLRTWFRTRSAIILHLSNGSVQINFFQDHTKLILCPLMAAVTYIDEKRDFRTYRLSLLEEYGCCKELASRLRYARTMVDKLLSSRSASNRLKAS
Chain of Vascular endothelial growth factor receptor 3 (Homo sapiens) (P35916 whole entry): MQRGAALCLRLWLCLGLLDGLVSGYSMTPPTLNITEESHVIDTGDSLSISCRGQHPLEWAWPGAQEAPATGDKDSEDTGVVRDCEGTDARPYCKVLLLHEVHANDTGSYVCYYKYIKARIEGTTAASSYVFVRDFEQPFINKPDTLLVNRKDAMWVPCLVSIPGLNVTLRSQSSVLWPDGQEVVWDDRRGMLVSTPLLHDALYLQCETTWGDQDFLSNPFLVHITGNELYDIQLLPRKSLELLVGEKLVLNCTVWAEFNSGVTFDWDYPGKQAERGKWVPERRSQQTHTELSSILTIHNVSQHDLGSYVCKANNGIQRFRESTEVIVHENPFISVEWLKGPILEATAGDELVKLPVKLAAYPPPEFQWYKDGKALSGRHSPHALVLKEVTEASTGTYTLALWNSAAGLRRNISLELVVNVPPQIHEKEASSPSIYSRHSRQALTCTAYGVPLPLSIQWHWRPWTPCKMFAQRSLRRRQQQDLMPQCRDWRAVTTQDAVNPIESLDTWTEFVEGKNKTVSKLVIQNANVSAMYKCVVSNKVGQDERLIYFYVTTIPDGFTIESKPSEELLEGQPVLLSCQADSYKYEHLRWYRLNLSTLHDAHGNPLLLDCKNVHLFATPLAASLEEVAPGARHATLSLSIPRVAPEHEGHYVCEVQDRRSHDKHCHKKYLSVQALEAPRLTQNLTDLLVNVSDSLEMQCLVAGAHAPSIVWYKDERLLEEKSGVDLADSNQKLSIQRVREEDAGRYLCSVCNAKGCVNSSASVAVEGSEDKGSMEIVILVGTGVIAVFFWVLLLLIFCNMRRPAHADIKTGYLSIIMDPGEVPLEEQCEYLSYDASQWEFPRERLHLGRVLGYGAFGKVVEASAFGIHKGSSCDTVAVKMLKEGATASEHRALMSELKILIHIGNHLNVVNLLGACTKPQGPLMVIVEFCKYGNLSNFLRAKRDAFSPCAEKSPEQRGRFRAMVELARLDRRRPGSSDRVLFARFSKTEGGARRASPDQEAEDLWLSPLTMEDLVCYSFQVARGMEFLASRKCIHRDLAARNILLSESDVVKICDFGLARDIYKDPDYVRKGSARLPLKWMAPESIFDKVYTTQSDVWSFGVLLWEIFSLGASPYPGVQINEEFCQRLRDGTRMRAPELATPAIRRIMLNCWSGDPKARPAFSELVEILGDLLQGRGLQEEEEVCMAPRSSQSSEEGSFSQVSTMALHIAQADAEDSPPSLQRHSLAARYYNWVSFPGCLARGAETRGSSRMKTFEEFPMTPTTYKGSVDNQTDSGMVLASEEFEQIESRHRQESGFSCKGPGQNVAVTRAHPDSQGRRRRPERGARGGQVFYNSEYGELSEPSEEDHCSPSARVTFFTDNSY

What is called inhibition is the change of the read-out against control, counted positive when it falls. For `Cc1ccc2c(-c3ccnc(Nc4ccccc4)n3)c(-c3ccc(F)cc3)nn2n1`, the inhibition in assay [1] was 5.94%; in assay [2], 1.63%; in assay [3], 1.62%; in assay [4] it was 4.36%; in assay [5], -2.14%; in assay [6], 5.68%. The inhibition was 28.3% in [7], 10.5% in [8], 45.1% in assay [9] and 18.7% in assay [10].

For the compound `c1ccc(-c2nc3n(c2-c2ccc4c(c2)OCO4)CCC3)nc1`, the inhibition in assay [1] is 0.13%; in [2], 1.59%; in assay [3], 1.37%; in assay [4], 4.41%; in [5] it was 4.03%; in assay [6] it was 13.3%. Further, the inhibition stood at 15.8% in assay [7], 4.57% in assay [8], 1.74% in assay [9] and 1.85% in assay [10].

`COc1ccc2c(-c3ccnc(Nc4cccc(OC(F)(F)F)c4)n3)cnn2n1`: the inhibition in assay [1] amounted to 10.2%; in assay [2], 3.05%; in assay [3] it was 3.9%; in [4], 5.81%; in assay [5], 15.6%; in assay [6] it was 4.15%. Moreover, the inhibition was 5.87% in assay [7], 7.22% in assay [8], 33.3% in assay [9] and 2.72% in assay [10].

As to `CC(C)(CO)CNC(=O)c1ccc2c(c1)/C(=N/Nc1ccc(S(N)(=O)=O)cc1)C(=O)N2`, the inhibition was 8.02% in [1]; 1.21% in assay [2]; 0.88% in assay [3]; 61.5% in assay [4]; 45.6% in [5]; 4.05% in assay [6]. For the same compound, the inhibition in assay [7] is 44.3%; in assay [8], -6.57%; in [9], 3.69%; in [10], 10.9%.

As for `CCn1c(-c2nonc2N)nc2ccccc21`, the inhibition in [1] is 0.94%; in assay [2], 6.53%; in [3], 2.85%; in assay [4] it was 3.51%; in assay [5] it was -3.67%; in assay [6], 5.92%. The inhibition in assay [7] stood at 5.29%; in [8], 0.61%; in assay [9], 2.71%; in assay [10], 0.86%.

As for `COc1ccc(-c2nn3ncccc3c2-c2ccnc(Nc3ccc4c(c3)OCCO4)n2)cc1`, the inhibition in [1] worked out at 8.39%; in assay [2], 2.68%; in assay [3], 2.45%; in [4] it was 4.08%; in assay [5], 0.07%; in assay [6], 8.62%. For the same compound, the inhibition in assay [7] is 56.4%; in assay [8] it was 19.6%; in assay [9] it was 66.8%; in assay [10], 5.65%.

As to `CC(C)COC(=O)c1ccc2c(c1)/C(=C/Nc1ccc(S(N)(=O)=O)cc1)C(=O)N2`, the inhibition in [1] is 0.18%; in [2] it was 1.14%; in assay [3], 2.98%; in [4], 53.6%; in assay [5] it was 86.5%; in assay [6], 30.1%. Also, the inhibition in assay [7] was 80.6%; in assay [8], 7.27%; in assay [9], 45.8%; in assay [10], 22.6%.

In the case of `COc1cc(N2CCN(C(C)C)CC2)ccc1Nc1nc(Nc2ccc(F)cc2C(N)=O)c2cc[nH]c2n1`, the inhibition in [1] was 13.5%; in assay [2] it was 16%; in assay [3], 64.8%; in assay [4] it was 83%; in [5], 40.7%; in assay [6], 3.45%. The inhibition in [7] worked out at 2.68%; in assay [8], 11.7%; in assay [9] it was 48.1%; in assay [10], 2.48%.

`CN1CCC(n2cnc(-c3ccc(F)cc3)c2-c2ccnc(Nc3ccccc3)n2)CC1`: the inhibition amounted to 10.1% in assay [1]; 6.81% in assay [2]; 2.65% in assay [3]; 9.56% in assay [4]; 2.38% in assay [5]; 0.02% in assay [6]. For the same compound, the inhibition in assay [7] was 1.32%; in assay [8] it was -1.19%; in assay [9], 4.11%; in assay [10] it was 0.05%.

For the origin of these results see ChEMBL document CHEMBL1961873, “Compounds: GSK PKIS; Assays: Nanosyn kinase panel” (2012).
